The results in this text go back to PubChem BioAssay AID1456 (Vanderbilt High Throughput Screening Facility, 2008).

The campaign covered roughly 190,000 compounds. About 4,100 (2.2%) were called active.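 Rule for the calls: active = thallium flux slope and its plate-corrected score both differing from the plate sample mean at a set confidence after two filtering rounds, in either direction; inactive = the rest.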 This excerpt belongs to a sample that is enriched for actives.

The assay deals with Solute carrier family 12 member 5 (Homo sapiens) (UniProt Q9H2X9). The assay is described as follows: KCC2 cotransporter modulators, thallium flux, primary screen, cell-based, HEK293 KCC2, FluoZin-2 fluorescence, MLSMR (AID 1456).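 Note: slope of fluorescence scaled to starting intensity during 10 to 20 s after thallium.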 The note with it: KCC2 cells, thallium flux FluoZin-2 fluorescence; at 10 µM.
Solute carrier family 12 member 5 (Homo sapiens), sequence (Q9H2X9 whole entry, looked up): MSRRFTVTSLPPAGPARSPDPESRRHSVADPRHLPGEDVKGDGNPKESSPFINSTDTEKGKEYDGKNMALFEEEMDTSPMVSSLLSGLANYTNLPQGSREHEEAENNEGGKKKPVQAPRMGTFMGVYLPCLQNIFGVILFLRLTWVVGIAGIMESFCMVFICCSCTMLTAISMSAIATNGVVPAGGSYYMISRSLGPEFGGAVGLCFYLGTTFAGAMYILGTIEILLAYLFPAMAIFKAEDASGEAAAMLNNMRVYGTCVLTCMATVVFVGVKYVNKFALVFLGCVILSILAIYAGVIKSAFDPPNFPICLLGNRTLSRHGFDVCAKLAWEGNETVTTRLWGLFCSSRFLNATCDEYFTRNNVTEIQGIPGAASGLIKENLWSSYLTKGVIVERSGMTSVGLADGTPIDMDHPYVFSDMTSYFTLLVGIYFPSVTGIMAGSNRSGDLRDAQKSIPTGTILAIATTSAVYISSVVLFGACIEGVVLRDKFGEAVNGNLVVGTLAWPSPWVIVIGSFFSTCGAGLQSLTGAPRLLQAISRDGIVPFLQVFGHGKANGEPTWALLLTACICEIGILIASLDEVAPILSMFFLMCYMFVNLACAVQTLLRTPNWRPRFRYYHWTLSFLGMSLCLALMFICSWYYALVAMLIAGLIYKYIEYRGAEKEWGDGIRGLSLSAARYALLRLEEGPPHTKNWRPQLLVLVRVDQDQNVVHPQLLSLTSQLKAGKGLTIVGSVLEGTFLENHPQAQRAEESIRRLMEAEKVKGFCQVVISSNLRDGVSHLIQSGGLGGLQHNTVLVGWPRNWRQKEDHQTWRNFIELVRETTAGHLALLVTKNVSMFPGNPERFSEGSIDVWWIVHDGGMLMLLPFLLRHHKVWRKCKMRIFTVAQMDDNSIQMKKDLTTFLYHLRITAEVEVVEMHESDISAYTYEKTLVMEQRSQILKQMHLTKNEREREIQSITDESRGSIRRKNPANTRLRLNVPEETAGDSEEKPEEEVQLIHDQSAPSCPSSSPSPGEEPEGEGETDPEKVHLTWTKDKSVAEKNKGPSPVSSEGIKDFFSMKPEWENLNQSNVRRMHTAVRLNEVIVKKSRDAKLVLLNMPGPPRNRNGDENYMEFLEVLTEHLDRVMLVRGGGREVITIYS
Take `CCOC(=O)c1cn(CC)c2cc(F)c(F)cc2c1=O`: the B-score of Tl+ flux slope (higher = more flux/activation; lower = inhibition) was -0.139 (inactive).
As for `Fc1ccc(COc2ccc(-c3nnco3)cc2)cc1`, the B-score of Tl+ flux slope (higher = more flux/activation; lower = inhibition) is -1.14 (inactive).
With `N#C/C(=C\N1CCOCC1)S(=O)(=O)c1ccc(Cl)cc1`, the B-score of Tl+ flux slope (higher = more flux/activation; lower = inhibition) was -0.211 (inactive).
To `O=C(O)c1ccccc1-c1ccccc1C(=O)Nc1cccc2ccccc12` belongs -0.144 (inactive); to `CC(=O)/C(=N\Nc1ccc(Cl)cc1Cl)Sc1cccc2cccnc12`, 20.6 (active); to `CCc1ccccc1NC(=O)CSc1nnc(CCNC(=O)OC(C)(C)C)o1`, -1.55 (inactive).
For `Cc1nc(COc2cccc(Cl)c2)sc1C(=O)/C=C/N(C)C`, the B-score of Tl+ flux slope (higher = more flux/activation; lower = inhibition) was -0.976 (inactive).
The same measure for `CC1CCCCN1S(=O)(=O)c1ccc(C(=O)Nc2nnc(-c3cccs3)o2)cc1` (stereo not given): 6.64 (active).
As to `Cc1ccc(CN2CCN(Cc3ccc4ncccc4c3)CC2CCO)cc1` (stereo not given), the B-score of Tl+ flux slope (higher = more flux/activation; lower = inhibition) was -0.182 (inactive).
For `O=C(NNS(=O)(=O)c1ccccc1)c1cnn(-c2ccc(Cl)cc2)c1C(F)(F)F`, the B-score of Tl+ flux slope (higher = more flux/activation; lower = inhibition) was 0.887 (inactive).
The same measure for `O=S(=O)(c1ccc(Cl)cc1)N1CCCN(c2ccc(C(F)(F)F)cn2)CC1`: -0.0306 (inactive); for `COc1ccc(OC)c(S(=O)(=O)Nc2ccccc2F)c1`: 1.79 (inactive); for `C=CCNC(=S)NNC(=O)c1cc(Cl)ccc1OC`: -0.352 (inactive).
For `Cc1ccc(NC(=S)NC(=O)c2ccc(-c3ccccc3)cc2)c(C)c1`, the B-score of Tl+ flux slope (higher = more flux/activation; lower = inhibition) was 1.26 (inactive).
Consider `COc1ccccc1-n1cn[nH]c1=S`, for which the B-score of Tl+ flux slope (higher = more flux/activation; lower = inhibition) was 0.0347 (inactive).
To `Cc1ccc(-c2noc(CN3CCN(Cc4ccccc4)CC3)n2)cc1` belongs -2.45 (active); to `C/C=C(\C)C(=O)N1CC2(CC(c3cccc(NC(=O)CCCCC)c3)=NO2)C[C@@H]1C(N)=O` (stereo not given in full), -0.00449 (inactive).
The same measure for `COc1ccc2[nH]c3ccc(OC)cc3c2c1`: 0.0914 (inactive); for `COC(=O)C1=C(C)N=C2SC(C)C(=O)N2C1/C=C/c1ccccc1` (stereo not given): 0.122 (inactive).
For the compound `COc1ccc(C(=O)/C=C/c2ccc(OC3CSC3)cc2)cc1`, the B-score of Tl+ flux slope (higher = more flux/activation; lower = inhibition) is 0.0132 (inactive).
Turning to `c1ccc2c(NC3C4CC5CC(C4)CC3C5)nc(N3CCOCC3)nc2c1` (stereo not given), the B-score of Tl+ flux slope (higher = more flux/activation; lower = inhibition) was -0.0419 (inactive).
In the case of `S=c1[nH]nc(-c2cc(-c3ccccc3)n[nH]2)n1/N=C/c1c2ccccc2cc2ccccc12`, the B-score of Tl+ flux slope (higher = more flux/activation; lower = inhibition) was -1.01 (inactive).
For `COc1ccc(CC(=O)NCC(=O)N/N=C/c2cc(Br)ccc2OC)cc1`, the B-score of Tl+ flux slope (higher = more flux/activation; lower = inhibition) was -1.94 (inactive).
As to `COc1ccc(-c2nn(C)c(=O)c3ccccc23)cc1CNC(=O)C1CCCCC1`, the B-score of Tl+ flux slope (higher = more flux/activation; lower = inhibition) is -0.0309 (inactive).
Regarding `CC(C)c1ccc2c(c1)c(SC(C)(C)C)c(CC(C)(C)C(=O)O)n2Cc1ccc(Cl)cc1`, the B-score of Tl+ flux slope (higher = more flux/activation; lower = inhibition) is 6.52 (active).
To `COc1ccccc1N1CCN(C(=O)CSc2ncnc3c2cnn3-c2ccc(C)c(C)c2)CC1` belongs 5.99 (active); to `COc1ccc(CCNC(=O)c2ccco2)cc1`, 0.796 (inactive).
Consider `Cc1nc(Cl)c(C#N)c2c1CCCC2`, for which the B-score of Tl+ flux slope (higher = more flux/activation; lower = inhibition) is -1.49 (inactive).
To `O=C(C[n+]1cc(-c2ccc(Cl)c(Cl)c2)n2c1CCC2)c1cccs1` belongs 0.636 (inactive).
For the compound `O=C(CC1SC(=Nc2ccccc2F)N(CCN2CCOCC2)C1=O)Nc1ccc(F)cc1F` (stereo not given), the B-score of Tl+ flux slope (higher = more flux/activation; lower = inhibition) is 0.206 (inactive).
On to `COc1ccc2cc(CCl)c(Cl)nc2c1`, for which the B-score of Tl+ flux slope (higher = more flux/activation; lower = inhibition) was 0.0416 (inactive).
The same measure for `CCCCCC(=O)NC(=S)NNC(=O)c1ccc([N+](=O)[O-])cc1`: 11.7 (active).
For `Fc1ccc(NC(=S)N2CCc3[nH]c4ccccc4c3C2)cc1`, the B-score of Tl+ flux slope (higher = more flux/activation; lower = inhibition) was -0.241 (inactive).
Turning to `Cn1c(C(=O)NCCc2ccsc2)cc2c(=O)n(C)c3ccccc3c21`, the B-score of Tl+ flux slope (higher = more flux/activation; lower = inhibition) was -3.14 (active).
As to `CCOC(=O)CSc1nc(C)c(Oc2ccc(Cl)cc2Cl)c(=O)[nH]1`, the B-score of Tl+ flux slope (higher = more flux/activation; lower = inhibition) was -0.98 (inactive).
Turning to `Cc1ccc(/C=N/NC(=O)CN2CCN(Cc3ccccc3)CC2)s1`, the B-score of Tl+ flux slope (higher = more flux/activation; lower = inhibition) was 0.187 (inactive).
For the compound `O=C(Nc1ccc(C(=O)O)cc1)/C(=C/c1ccc([N+](=O)[O-])cc1)NC(=O)c1ccccc1`, the B-score of Tl+ flux slope (higher = more flux/activation; lower = inhibition) was -0.11 (inactive).
Take `COC(=O)C1=C(C)NC(=O)/C1=C/c1ccc(CNS(=O)(=O)c2ccc(C)cc2)o1`: the B-score of Tl+ flux slope (higher = more flux/activation; lower = inhibition) is -0.17 (inactive).
On to `CC(=O)N(OCc1ccc(OC(C)C)c(Cl)c1)C(C)=O`, for which the B-score of Tl+ flux slope (higher = more flux/activation; lower = inhibition) was 0.219 (inactive).
As for `CN(C)S(=O)(=O)c1cccc(NC(=O)COC(=O)c2cc(=O)[nH]c(=O)[nH]2)c1`, the B-score of Tl+ flux slope (higher = more flux/activation; lower = inhibition) was -0.0283 (inactive).
For `Cc1cc(C)n(CC(C)NCc2c(C(=O)N3CCOCC3)nc3c(C)cccn23)n1` (stereo not given), the B-score of Tl+ flux slope (higher = more flux/activation; lower = inhibition) is 0.104 (inactive).
With `Cc1cccc(CSc2nc3c(c(=O)n2C)SCC3)c1`, the B-score of Tl+ flux slope (higher = more flux/activation; lower = inhibition) was -0.478 (inactive).
Consider `Cc1cccc(OCCC(=O)Nc2cc(S(=O)(=O)N3CCCCC3)ccc2N2CCOCC2)c1`, for which the B-score of Tl+ flux slope (higher = more flux/activation; lower = inhibition) was 0.115 (inactive).
As to `CC(Oc1ccc2ccccc2c1)C(=O)NNC(=S)NC(=O)c1ccco1` (stereo not given), the B-score of Tl+ flux slope (higher = more flux/activation; lower = inhibition) is 25.4 (active).
In the case of `CNC(=S)NNC(=O)c1ccc(N(C)C)cc1`, the B-score of Tl+ flux slope (higher = more flux/activation; lower = inhibition) was 0.736 (inactive).
Consider `Cc1cccc(OCC(=O)Nc2ccccc2F)c1`, for which the B-score of Tl+ flux slope (higher = more flux/activation; lower = inhibition) is 0.917 (inactive).
Regarding `O=C(c1ccc(F)cc1)N1CCC(n2nnc3ccccc32)CC1`, the B-score of Tl+ flux slope (higher = more flux/activation; lower = inhibition) was 1.38 (inactive).
As to `CC(C)CNC(=S)NC(=O)c1ccc(Cl)cc1`, the B-score of Tl+ flux slope (higher = more flux/activation; lower = inhibition) was 33 (active).
Turning to `CCc1c(C)nc2c(-c3ccccc3)c(C)nn2c1Nc1ccc(NC(C)=O)cc1`, the B-score of Tl+ flux slope (higher = more flux/activation; lower = inhibition) was 0.635 (inactive).
Take `O=S(=O)(c1ccc(F)cc1)N1CCN(C(=S)NCc2ccco2)CC1`: the B-score of Tl+ flux slope (higher = more flux/activation; lower = inhibition) was -3.94 (active).
